Assay results reported in PubChem BioAssay AID1159580 (chemical genetic matrix, 2015).
Out of some 5,500 compounds screened, about 2,000 (36%) were called active. Inconclusive results (about 18%) are left out. Rule as the data show it: active = normalized growth mostly below about 0.91 (no sharp cut-off); inconclusive = no clear call, values can overlap the other calls; inactive = mostly above about 0.92. This is one part of the list.

Experiment: chemical genetic growth profiling, strain panel (AID 1159580);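 also: tested at 20 µM; growth read once vehicle control cultures reached saturation at 30 °C; 1 = growth at the plate median or of vehicle wells; lower values mean less growth of the strain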
Conditions: growth OD

Measured: normalized growth

NC(=O)c1ncn([C@@H]2O[C@H](CO)[C@@H](O)[C@H]2O)n1
inactive: S. cerevisiae deletion strains, locus YJR075W, strain HOC1, stronger effect = lower value 0.989 | S. cerevisiae deletion strains, locus YKL009W, strain mrt4, stronger effect = lower value 0.992 | S. cerevisiae deletion strains, locus YKL068W, stronger effect = lower value 0.981 | S. cerevisiae deletion strains, locus YKL085W, strain MDH1 (second series), stronger effect = lower value 1 | S. cerevisiae deletion strains, locus YKL085W, strain MDH1, stronger effect = lower value 1 | S. cerevisiae deletion strains, locus YKL160W, strain elf1, stronger effect = lower value 0.984 | S. cerevisiae deletion strains, locus YKL190W, strain CNB1, stronger effect = lower value 0.988 | S. cerevisiae deletion strains, locus YKR001C, strain vps1, stronger effect = lower value 0.984 | S. cerevisiae deletion strains, locus YKR026C, strain gcn3, stronger effect = lower value 0.984 | S. cerevisiae deletion strains, locus YKR091W, strain srl3, stronger effect = lower value 0.982 | S. cerevisiae deletion strains, locus YLL001W, strain dnm1, stronger effect = lower value 0.984 | S. cerevisiae deletion strains, locus YLL026W, stronger effect = lower value 0.984 | S. cerevisiae deletion strains, locus YLL041C, strain sdh2, stronger effect = lower value 0.983 | S. cerevisiae deletion strains, locus YLR027C, strain aat2, stronger effect = lower value 0.983 | S. cerevisiae deletion strains, locus YLR039C, strain RIC1, stronger effect = lower value 1.01 | S. cerevisiae deletion strains, locus YLR058C, strain SHM2, stronger effect = lower value 0.999 | S. cerevisiae deletion strains, locus YLR102C, strain apc9, stronger effect = lower value 0.998 | S. cerevisiae deletion strains, locus YLR113W, strain HOG1, stronger effect = lower value 0.977 | S. cerevisiae deletion strains, locus YLR221C, strain rsa3, stronger effect = lower value 0.982 | S. cerevisiae deletion strains, locus YLR258W, strain gsy2, stronger effect = lower value 0.98 | S. cerevisiae deletion strains, locus YLR262C, strain YPT6 (second series), stronger effect = lower value 0.987 | S. cerevisiae deletion strains, locus YLR262C, strain YPT6, stronger effect = lower value 0.977 | S. cerevisiae deletion strains, locus YLR268W, strain sec22, stronger effect = lower value 0.987 | S. cerevisiae deletion strains, locus YLR320W, strain mms22, stronger effect = lower value 0.993 | S. cerevisiae deletion strains, locus YLR330W, strain CHS5, stronger effect = lower value 0.989 | S. cerevisiae deletion strains, locus YLR342W, strain FKS1 (second series), stronger effect = lower value 0.991 | S. cerevisiae deletion strains, locus YLR342W, strain FKS1, stronger effect = lower value 0.985 | S. cerevisiae deletion strains, locus YLR357W, strain rsc2, stronger effect = lower value 0.995 | S. cerevisiae deletion strains, locus YLR370C, strain arc18, stronger effect = lower value 0.984 | S. cerevisiae deletion strains, locus YLR371W, strain rom2, stronger effect = lower value 0.985 | S. cerevisiae deletion strains, locus YLR384C, strain iki3, stronger effect = lower value 0.979 | S. cerevisiae deletion strains, locus YLR418C, strain cdc73, stronger effect = lower value 1.03 | S. cerevisiae deletion strains, locus YML016C, strain PPZ1, stronger effect = lower value 1 | S. cerevisiae deletion strains, locus YML032C, strain rad52, stronger effect = lower value 0.988 | S. cerevisiae deletion strains, locus YML120C, strain ndi1, stronger effect = lower value 0.99 | S. cerevisiae deletion strains, locus YML124C, strain tub3, stronger effect = lower value 0.985 | S. cerevisiae deletion strains, locus YMR058W, strain fet3, stronger effect = lower value 0.998 | S. cerevisiae deletion strains, locus YMR078C, strain ctf18, stronger effect = lower value 0.979 | S. cerevisiae deletion strains, locus YMR125W, strain sto1, stronger effect = lower value 0.991 | S. cerevisiae deletion strains, locus YMR129W, stronger effect = lower value 0.997 | S. cerevisiae deletion strains, locus YMR205C, strain PFK2, stronger effect = lower value 0.996 | S. cerevisiae deletion strains, locus YMR223W, strain ubp8, stronger effect = lower value 0.989 | S. cerevisiae deletion strains, locus YMR231W, strain pep5, stronger effect = lower value 0.974 | S. cerevisiae deletion strains, locus YMR263W, strain SAP30, stronger effect = lower value 0.986 | S. cerevisiae deletion strains, locus YMR307W, strain GAS1, stronger effect = lower value 1 | S. cerevisiae deletion strains, locus YNL067W, strain RPL9B, stronger effect = lower value 1 | S. cerevisiae deletion strains, locus YNL071W, strain lat1, stronger effect = lower value 0.988 | S. cerevisiae deletion strains, locus YNL128W, strain TEP1, stronger effect = lower value 1 | S. cerevisiae deletion strains, locus YNL153C, strain GIM3, stronger effect = lower value 1 | S. cerevisiae deletion strains, locus YNL183C, strain NPR1, stronger effect = lower value 0.933 | S. cerevisiae deletion strains, locus YNL209W, strain ssb2, stronger effect = lower value 1 | S. cerevisiae deletion strains, locus YNL233W, strain BNI4, stronger effect = lower value 1.01 | S. cerevisiae deletion strains, locus YNL248C, strain rpa49, stronger effect = lower value 0.986 | S. cerevisiae deletion strains, locus YNL250W, strain rad50, stronger effect = lower value 0.989 | S. cerevisiae deletion strains, locus YNL271C, strain bni1, stronger effect = lower value 0.994 | S. cerevisiae deletion strains, locus YNL298W, strain CLA4, stronger effect = lower value 0.97 | S. cerevisiae deletion strains, locus YNL307C, strain MCK1, stronger effect = lower value 1 | S. cerevisiae deletion strains, locus YNL322C, strain KRE1 (second series), stronger effect = lower value 0.979 | S. cerevisiae deletion strains, locus YNL322C, strain KRE1, stronger effect = lower value 1 | S. cerevisiae deletion strains, locus YNR049C, strain mso1, stronger effect = lower value 0.986 | S. cerevisiae deletion strains, locus YNR052C, strain pop2, stronger effect = lower value 0.977 | S. cerevisiae deletion strains, locus YOL006C, strain TOP1, stronger effect = lower value 1.05 | S. cerevisiae deletion strains, locus YOL012C, strain htz1 1.07 | S. cerevisiae deletion strains, locus YOL147C, strain pex11, stronger effect = lower value 0.981 | S. cerevisiae deletion strains, locus YOR001W, strain rrp6, stronger effect = lower value 0.982 | S. cerevisiae deletion strains, locus YOR061W, strain CKA2, stronger effect = lower value 0.998 | S. cerevisiae deletion strains, locus YOR069W, strain VPS5, stronger effect = lower value 1 | S. cerevisiae deletion strains, locus YOR070C, strain gyp1, stronger effect = lower value 0.98 | S. cerevisiae deletion strains, locus YOR080W, strain dia2, stronger effect = lower value 0.979 | S. cerevisiae deletion strains, locus YOR083W, strain WHI5, stronger effect = lower value 0.986 | S. cerevisiae deletion strains, locus YOR106W, strain vam3, stronger effect = lower value 0.989 | S. cerevisiae deletion strains, locus YOR136W, strain idh2, stronger effect = lower value 0.984 | S. cerevisiae deletion strains, locus YOR144C, strain elg1, stronger effect = lower value 0.985 | S. cerevisiae deletion strains, locus YOR184W, strain ser1, stronger effect = lower value 0.992 | S. cerevisiae deletion strains, locus YOR231W, strain MKK1, stronger effect = lower value 0.975 | S. cerevisiae deletion strains, locus YOR265W, strain rbl2, stronger effect = lower value 0.972 | S. cerevisiae deletion strains, locus YOR270C, strain vph1, stronger effect = lower value 1.02 | S. cerevisiae deletion strains, locus YOR290C, strain snf2, stronger effect = lower value 0.976 | S. cerevisiae deletion strains, locus YOR316C, strain cot1, stronger effect = lower value 0.99 | S. cerevisiae deletion strains, locus YPL051W, strain arl3, stronger effect = lower value 0.98 | S. cerevisiae deletion strains, locus YPL055C, strain LGE1, stronger effect = lower value 0.951 | S. cerevisiae deletion strains, locus YPL078C, strain atp4, stronger effect = lower value 0.992 | S. cerevisiae deletion strains, locus YPL106C, strain sse1, stronger effect = lower value 0.939 | S. cerevisiae deletion strains, locus YPL240C, strain hsp82, stronger effect = lower value 0.992 | S. cerevisiae deletion strains, locus YPL241C, strain CIN2, stronger effect = lower value 0.985 | S. cerevisiae deletion strains, locus YPL256C, strain CLN2, stronger effect = lower value 0.981 | S. cerevisiae deletion strains, locus YPR119W, strain clb2, stronger effect = lower value 0.985 | S. cerevisiae deletion strains, locus YPR141C, strain kar3, stronger effect = lower value 0.989 | S. cerevisiae deletion strains, locus YPR163C, strain tif3, stronger effect = lower value 0.978 | S. cerevisiae deletion strains, locus YPR167C, strain met16, stronger effect = lower value 0.995 | S. cerevisiae deletion strains, strain wtn01, stronger effect = lower value 0.983 | S. cerevisiae strains, strain wild type, stronger effect = lower value 0.996
